# Test results published in PubChem BioAssay (NCI).
# The panel holds about 83,000 compounds, 20% with a hit somewhere; the sample as a whole holds those more often.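 Compound tested at a single concentration for 48 hours in 96-well plates; a percent growth value below 10 was scored as active.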 Values without a mark were called inactive. Calls of active or inactive are those of the source.
# Experiments:
# Experiment in all cases: NCI-60 one-dose screen, 48 h (100 = growth as untreated, 0 = no growth, -100 = all killed)
# Details in all cases: 10 µM unless noted
# HCT-15 colon = system: HCT-15 colon
# HT29 colon = system: HT29 colon
# SNB-75 CNS = system: SNB-75 CNS
# U251 CNS = system: U251 CNS
# PC-3 prostate = system: PC-3 prostate
# SK-MEL-5 melanoma = system: SK-MEL-5 melanoma
# UACC-62 melanoma = system: UACC-62 melanoma
# LOX IMVI melanoma = system: LOX IMVI melanoma
# SK-MEL-28 melanoma = system: SK-MEL-28 melanoma
# SK-MEL-2 melanoma = system: SK-MEL-2 melanoma
# EKVX NSCLC = system: EKVX NSCLC
# SN12C renal = system: SN12C renal
# UO-31 renal = system: UO-31 renal
# TK-10 renal = system: TK-10 renal
# ACHN renal = system: ACHN renal
# CAKI-1 renal = system: CAKI-1 renal
# A498 renal = system: A498 renal
# CCRF-CEM leukemia = system: CCRF-CEM leukemia
# MOLT-4 leukemia = system: MOLT-4 leukemia
# SNB-19 CNS = system: SNB-19 CNS
Compound,growth (HCT-15 colon),growth (HT29 colon),growth (SNB-75 CNS),growth (U251 CNS),growth (PC-3 prostate),growth (SK-MEL-5 melanoma),growth (UACC-62 melanoma),growth (LOX IMVI melanoma),growth (SK-MEL-28 melanoma),growth (SK-MEL-2 melanoma),growth (EKVX NSCLC),growth (SN12C renal),growth (UO-31 renal),growth (TK-10 renal),growth (ACHN renal),growth (CAKI-1 renal),growth (A498 renal),growth (CCRF-CEM leukemia),growth (MOLT-4 leukemia),growth (SNB-19 CNS)
O=C(O/C(=C/c1ccccc1)C(F)(F)F)c1ccccc1,114%,110%,92.7%,102%,104%,102%,100%,99.1%,116%,103%,103%,99.3%,102%,103%,110%,99%,88.7%,106%,7.51% (active),–
Fc1ccc(-c2cnc3nonc3n2)c(F)c1,78.3%,113%,96.4%,111%,73.3%,96.2%,87.6%,93.1%,101%,108%,108%,107%,89.1%,121%,95.2%,96.3%,80.9%,46.1%,77.6%,–
O=C1/C(=C/N2N=C(c3ccc(Cl)cc3)CC2c2ccccc2O)SC(=S)N1c1cccc(C(F)(F)F)c1 (stereo not drawn),43.5%,37.6%,–,45.1%,23.6%,79.7%,52.3%,48.3%,73.9%,90.7%,52.5%,52.6%,24.9%,78.3%,55.3%,55.5%,65.8%,30%,8.36% (active),71%
O=C(O)c1ccccc1Oc1cc(-c2ccco2)nc(OCCN2CCOCC2)n1,101%,92.5%,–,113%,127%,99.9%,98.9%,99.5%,106%,100%,113%,97.3%,87.6%,97.4%,107%,96.2%,104%,94.2%,101%,96.9%
c1ccc(CCn2cccc2)nc1,119%,114%,95.1%,103%,98.9%,109%,97.9%,98.6%,118%,101%,107%,102%,94.3%,99.7%,104%,91.1%,105%,105%,18.7%,–
O=S1(=O)NCCN1CCNc1nccc(-c2c(-c3cccc(O)c3)nc3sccn23)n1,127%,71.6%,–,120%,78.5%,94.4%,6.31% (active),55%,31.3%,72.1%,111%,95.2%,116%,130%,97%,80.8%,118%,88.1%,110%,122%
CC(C)(C)[Si](C)(C)OC1[C@@H](O[Si](C)(C)C(C)(C)C)[C@@H](CNC(=O)NC(=O)NC(=O)CCl)O[C@H]1n1cnc2c(NC(=O)Nc3ccccc3)ncnc21 (stereo partly drawn),79%,-11.4% (active),80.2%,29.7%,11.3%,86.6%,87.7%,-74.5% (active),105%,84.9%,86.3%,54.6%,-94.9% (active),97.2%,-12.9% (active),76.2%,88.7%,-30.4% (active),4.05% (active),–
CC1(C)CC(=O)c2cc3c(N)c(C(=O)Nc4ccc(Cl)cc4)sc3nc2C1,108%,96.4%,114%,103%,105%,96%,105%,109%,118%,101%,93.2%,110%,109%,95.2%,117%,134%,75.6%,97.2%,104%,–
O=C1SCN(Cc2ccccc2)CN1Cc1ccccc1,98%,90.4%,91%,99.5%,86.3%,92.8%,89.6%,70.2%,111%,101%,101%,96.3%,57.9%,111%,107%,95.9%,78.2%,61.3%,71.8%,–
O=c1c2cc(Br)cc(Br)c2nc(-c2ccc(Cl)cc2)n1/N=C/c1cccc(F)c1,75.2%,62.1%,–,43.3%,67%,70.9%,74.6%,62.4%,85.1%,59.8%,59.2%,53.5%,19.7%,22.3%,10.8%,14.5%,101%,48.8%,64.8%,57.6%
CNC(=O)c1c(NC(=O)c2cccc(C(F)(F)F)c2)sc2c1CCC(=O)C2,-37% (active),4.59% (active),–,2.7% (active),-46.4% (active),-68.3% (active),-41.1% (active),-49.6% (active),7.1% (active),-16.5% (active),4.31% (active),3.13% (active),-94.3% (active),32.1%,-66.9% (active),-22.5% (active),-5.84% (active),-0.844% (active),-7.92% (active),13.8%
COc1cccc(-c2nc3sccn3c2-c2ccnc(NCCN3CCCNS3(=O)=O)n2)c1,97.1%,45.2%,88.4%,112%,94.4%,80.8%,9.99% (active),35%,44.1%,86.3%,110%,60.8%,70.7%,115%,–,44.6%,108%,68.1%,87.5%,–
O=C(c1ccccc1)C1OC1C(=O)c1ccccc1 (stereo not drawn),13.1%,10% (active),11.1%,28.1%,51%,37.7%,46.8%,2.54% (active),49.2%,34%,81.3%,28.2%,60.1%,36.9%,33.1%,14.6%,95.6%,12.1%,45.6%,–
COc1cc(-c2nc(-c3ccc(-c4nc5ccc(F)cc5[nH]4)cc3)no2)cc(OC)c1OC,19.4%,9.19% (active),76.6%,46.1%,6.63% (active),20.7%,20.9%,24.8%,60.6%,55.6%,46.9%,66.1%,19.8%,93%,36.7%,47.3%,71.2%,8.61% (active),21.1%,–
COc1cc(C2C(C#N)=C(N)Oc3cc4c(cc32)OCO4)cc2c1OCO2 (stereo not drawn),21.5%,9.21% (active),-9.64% (active),28.4%,27.9%,19.8%,30.7%,38.3%,41.7%,56.6%,55.7%,35.2%,46.3%,72.1%,35%,60.8%,8.65% (active),18.2%,20.3%,–
O=C(Nc1ccc(Cl)cc1)c1cc(-c2ccc(Cl)cc2)c2sc(=O)[nH]c2n1,7.94% (active),-24% (active),10.5%,0.838% (active),-13.5% (active),-19.6% (active),-14.7% (active),13.4%,25.2%,-29.3% (active),9.13% (active),-9.7% (active),-5.54% (active),0.672% (active),0.731% (active),8.17% (active),-43.8% (active),5.46% (active),-24.2% (active),–
